Test results taken from PubChem BioAssay AID1240 (Sanford-Burnham Center for Chemical Genomics, 2008).
The whole screen tested about 50,000 compounds, of which about 800 (1.6%) showed an effect of 50% or more. This is one part of a sample in which strong results are shown more often than they occur.

Each compound was assayed against Bcl-2-like protein 10 (Homo sapiens) (UniProt Q9HD36) (assay: TR3 peptide-Bcl-B binding displacers, biochemical primary FP assay, phenotype converters (AID 1240;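 note: 0% = Bcl-B with tracer peptide and DMSO and 100% = tracer peptide lacking Bcl-B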)). Settings: GST-Bcl-B / FITC-TR3 peptide fluorescence polarization; stronger effect = higher value; compound at 3.75 mg/L.
Bcl-2-like protein 10 (Homo sapiens), sequence (Q9HD36 whole entry, looked up): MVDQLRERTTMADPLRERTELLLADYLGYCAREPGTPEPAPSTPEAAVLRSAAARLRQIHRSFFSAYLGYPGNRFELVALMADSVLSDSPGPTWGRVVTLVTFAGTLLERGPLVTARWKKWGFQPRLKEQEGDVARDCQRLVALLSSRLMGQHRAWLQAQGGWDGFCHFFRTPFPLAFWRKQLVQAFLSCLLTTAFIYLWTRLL
`CSc1ccccc1NC(=O)CC1Nc2cc(C)c(C)cc2NC1=O` (stereo not drawn) showed a displacement of -41.6%. Compound `CC(C)C(=O)NC(c1ccc(N(C)C)cc1)c1c(O)ccc2ccccc12` (stereo not drawn) has a displacement of 6.4%. In the case of `O=C(Cn1cc(/C=C2/C(=O)NC(=S)N(c3ccccc3F)C2=O)c2ccccc21)Nc1ccccc1`, the displacement is reported as 30.7%. `O=c1oc2c3c4c(cc2cc1CCO)CCCN4CCC3` showed a displacement of 75.8%. For `O=C1c2ccccc2C(=O)c2c1cccc2S(=O)(=O)Nc1ccc(Cl)cc1`, the displacement was 9.5%. For `CCOC(=O)c1c(NC=O)sc2c1CCC2`, the displacement was -2.1%. For `COc1ccc(-c2csc(-c3cc4cc(Cl)cc(Cl)c4oc3=O)n2)cc1`, the displacement was 75%. `Cc1cccc(-c2noc(-c3ccc(C)c([N+](=O)[O-])c3)n2)c1` was tested, and the displacement was 76.1%. `O=C(N/N=C/c1ccco1)c1ccc(C(=O)N/N=C/c2ccco2)cc1` was tested, and the displacement was 27.6%. `Cc1c(Cl)cccc1-c1ccc(/C=C/c2cc(C(F)(F)F)[nH]c(=O)n2)o1` was tested, and the displacement was -60.9%. `O=C(NCc1ccncc1)c1ccc(Cl)cc1` was tested, and the displacement was -3.5%. Work on `COc1ccc(/C=C/C=C2\NC(=S)NC2=O)cc1` yielded a displacement of 128%. With `COc1cc(/C=C2\SC(N)=NC2=O)cc(Br)c1OC` the displacement was -25.9%. For `CC(=O)N1N=C2CC(C)(C)OCC2C1c1ccccc1` (stereo not drawn), the displacement was 12%. In the case of `COC(=O)C1=C(C)NC2=C(C(=O)c3ccccc32)C1c1ccc(-c2ccc([N+](=O)[O-])cc2Br)o1` (stereo not drawn), the displacement is reported as 46.9%. In the case of `CC(=O)NC1=NC(=O)/C(=C\c2cccc(F)c2)S1`, the displacement is reported as -29.1%. `Cc1ccccc1-n1c(O)c(C=NCCCn2ccnc2)c(=O)[nH]c1=O` gave a displacement of -3.4%. `Cc1ccc(-n2c(O)c(/C=N/n3cnnc3)c3ccccc3c2=O)cc1` gave a displacement of 5.8%. Compound `Cc1ccc(C2/C(=C(\O)c3ccccc3)C(=O)C(=O)N2c2nncs2)cc1` (stereo not drawn) has a displacement of 11.3%. `CCOC(=O)C1=C(C)N=c2s/c(=C\c3ccc(Br)o3)c(=O)n2C1c1ccc(F)cc1` (stereo not drawn) gave a displacement of 11.2%. `CC(C)(C)C1(O)CC(c2ccccc2)=NO1` (stereo not drawn) showed a displacement of 18.6%. Compound `O=c1c2c(nc3cc(-c4cccs4)[nH]n13)CCC2` has a displacement of 5.7%. In the case of `COc1cc2c(C)nc3c(c(C)nn3C)c2cc1OC`, the displacement is reported as -1.5%. Work on `CCOC(=O)N1CCN(S(=O)(=O)c2ccc(C)cc2)C1` yielded a displacement of 10.6%. Work on `Cc1cccc(N2CCN(C(=O)Nc3ccc(Cl)c(Cl)c3)CC2)c1C` yielded a displacement of -0.9%. With `O=[N+]([O-])c1ccccc1N[C@H]1O[C@H](CO)[C@@H](O)[C@@H]1O` the displacement was 6%. `COc1ccc(Br)cc1C(=O)Nc1cc2nn(-c3ccc(C)cc3)nc2cc1C` showed a displacement of -6.9%. With `CCOC(=O)C1=C(O)/C(=C/c2ccc([N+](=O)[O-])cc2)SC1=Nc1ccc(C)cc1` the displacement was -3.1%. In the case of `CC(C)CN1C(=O)c2ccc(C(=O)Nc3ccc(Br)cc3C(=O)O)cc2C1=O`, the displacement is reported as -12.5%. `Cc1ccc(S(=O)(=O)NN2C(=O)/C(=C/c3ccc(F)cc3)SC2=S)cc1` gave a displacement of 2%. In the case of `Cc1occc1C(=O)N/N=C/c1ccc(O)cc1O`, the displacement is reported as 78.5%. With `COc1ccc(OCCCCN2CCN(C)CC2)cc1` the displacement was -5.8%. Work on `c1ccc(CCSc2nc3ccccc3[nH]2)cc1` yielded a displacement of 6.2%. `COc1ccccc1/C=C1\SC(=N)N(c2ccc(F)cc2)C1=O` was tested, and the displacement was -8.6%. `CCOC(=O)c1c(NC(=O)c2ccccc2)sc2c1CCC/C2=N/O` was tested, and the displacement was -0.2%. `O=c1c2c(nc3cc(-c4ccc(I)cc4)[nH]n13)CCS2` was tested, and the displacement was 97.5%. For `CC(C)OC(=O)c1ccc(NC(=O)c2cncc(Br)c2)cc1`, the displacement was 12.3%. Compound `CC1=C(C(=O)Nc2ccc(Br)cc2)C(c2ccccc2Br)NC(=S)N1` (stereo not drawn) has a displacement of -7%. With `CCCCCCOc1ccc(N2C(=O)CC(NCc3ccc(OC)cc3)C2=O)cc1` (stereo not drawn) the displacement was 4.5%. `O=C1/C(=C\c2ccc(-c3ccccc3Cl)o2)SC(=S)N1Cc1ccccc1` was tested, and the displacement was 10%. `Cc1cc([N+](=O)[O-])ccc1-c1ccc(C(=O)Nc2ccc(Cl)cc2)o1` showed a displacement of 45.8%. `Cc1ccc(N2C(=O)NC(=O)/C(=C\c3ccc(C)s3)C2=O)cc1` was tested, and the displacement was 13.4%. Compound `Cc1ccccc1CNC(=O)CN(c1ccc(Oc2ccccc2)cc1)S(C)(=O)=O` has a displacement of 7.2%. For `O=C(CSc1ccc(Cl)cc1)NCCc1ccc(F)cc1`, the displacement was -8.3%. Compound `NC(=O)c1cc(NC(=O)c2cc3ccccc3cc2O)cc(C(N)=O)c1` has a displacement of -4.2%. Work on `Cc1ccc2c(Cl)c(C(=O)NCC3CCCO3)sc2c1` (stereo not drawn) yielded a displacement of -20.5%. `O=C(NN1C(=O)/C(=C/c2ccc(O)cc2)SC1=S)c1ccccc1Br` gave a displacement of -72.2%. For `O=C(Cn1cc(/C=C2\SC(=O)NC2=O)c2ccccc21)Nc1ccccc1`, the displacement was -4.9%. With `O=c1oc2ccc(Br)cc2cc1-c1csc(-c2cc3cc([N+](=O)[O-])ccc3oc2=O)n1` the displacement was -5.4%. In the case of `c1ccc(-c2cc(-c3cc(-c4ccccc4)on3)no2)cc1`, the displacement is reported as 2.6%. `O=C(/C=C/c1ccccc1)Nc1nc2ccc(Br)cc2s1` showed a displacement of 15%. Work on `O=C1NC(=Nc2ccc(O)cc2)S/C1=C\c1ccc(Cl)cc1` yielded a displacement of 0.3%. `O=C(O)c1ccc(NC(=O)c2ccc(Cl)cc2)cc1` was tested, and the displacement was -3.6%. Work on `O=C(N/N=C/c1ccc(Cl)c(Cl)c1)C1CC(=O)N(c2ccccc2)C1` (stereo not drawn) yielded a displacement of -9.3%. Work on `Cc1cc(C(=O)O)ccc1-n1c(C)ccc1C` yielded a displacement of 81.4%. Compound `CC(C)COc1ccc(C(=O)Nc2ccc(-c3nc4ncccc4o3)cc2)cc1` has a displacement of 50.1%. Work on `Cc1ccc(C)c(NC(=O)c2c(-c3ccccc3Cl)noc2C)c1` yielded a displacement of 9.9%. Compound `CCC1=NN2C(=N)/C(=C/c3ccc(-c4ccc([N+](=O)[O-])cc4Cl)o3)C(=O)N=C2S1` has a displacement of 15.1%. In the case of `O=C(COc1ccc(Cl)cc1Cl)Nc1ccc2c(c1)OCO2`, the displacement is reported as 3.3%. With `CC(/C=C/c1ccc(N(C)C)cc1)=N\N=C(/N)SC1CC(=O)N(c2ccc(F)cc2)C1=O` (stereo not drawn) the displacement was -8.3%. `C=CCOc1ccc(/C=C2\C(=O)NC(=O)N(c3ccc(Cl)cc3)C2=O)cc1OCC` gave a displacement of -4%. `COc1ccc(CN2CCN(Cc3ccncc3)CC2)c(OC)c1` was tested, and the displacement was -16.7%. `COc1cccc2cc(-c3nc(-c4ccc(Cl)c(Cl)c4)cs3)c(=O)oc12` showed a displacement of 0.1%. Work on `CCCCNc1ccc2c3c(cc(=O)n2C)-c2ccccc2C(=O)c13` yielded a displacement of 129%. With `C#CCOC(=O)/C(=C/c1ccc(F)cc1)NC(C)=O` the displacement was -8.4%. In the case of `O=C(CSc1nnc(-c2ccccc2)c(-c2ccccc2)n1)Nc1nccs1`, the displacement is reported as 4.6%. Compound `N#CC(C#N)=Cc1cn(-c2ccccc2)nc1-c1ccc(-c2ccc([N+](=O)[O-])cc2)o1` has a displacement of -5.9%. Compound `CCOc1ccccc1N(CC(=O)NC1CCCCC1)S(=O)(=O)c1ccccc1` has a displacement of 10.8%. Compound `CCOc1ccc(NC2=C(Cl)C(=O)N(c3ccc(Br)cc3)C2=O)cc1` has a displacement of -4.8%. `O=C(Nc1cccc(Oc2ccc3c(c2)C(=O)N(c2ccccc2)C3=O)c1)c1cccc([N+](=O)[O-])c1` was tested, and the displacement was 12.7%. `Cc1ccc(/C=C/C(=O)Nc2cccc3cccnc23)o1` was tested, and the displacement was 91.4%. `O=C(CN1C(=O)c2ccccc2C1=O)Nc1nc(-c2ccccc2)cs1` gave a displacement of -6.7%. For `COc1ccc(Br)cc1C(=O)Nc1ccc2oc(-c3ccccc3)nc2c1`, the displacement was -2.9%. `O=C(Nc1ccc2oc(-c3ccccc3)nc2c1)c1ccncc1` gave a displacement of -3.2%. In the case of `COc1ccccc1OCCOc1ccc(/C=C2/SC(=S)N(C)C2=O)cc1`, the displacement is reported as 3.9%. `Cn1c(=O)c(C2=NS(=O)(=O)c3ccccc3N2)c(O)c2ccccc21` showed a displacement of 2.1%. With `CCOC(=O)c1ccc(Nc2nc3nonc3nc2NC(C)C)cc1` the displacement was -7.1%. In the case of `CCN1C(=O)/C(=C\c2ccc(OCc3ccccc3Cl)cc2)SC1=S`, the displacement is reported as 15.9%. In the case of `COc1cccc(OC)c1C(=O)NCc1ccc(C)cc1`, the displacement is reported as 2.7%. `O=C(N/N=C/c1cccc([N+](=O)[O-])c1)C1CC(=O)N(c2ccc(F)cc2)C1` (stereo not drawn) was tested, and the displacement was -10.4%. `COc1cc(/C=c2/sc3nc4ccccc4n3c2=O)cc(I)c1OCc1ccccc1` gave a displacement of 74.2%. With `COc1cccc(C2C(C(=O)Nc3ccccc3)=C(C)N=c3s/c(=C\c4cccs4)c(=O)n32)c1` (stereo not drawn) the displacement was 79.1%. `COc1cc([N+](=O)[O-])ccc1-c1ccc(/C=C2\C(=O)NC(=O)N(c3ccccc3)C2=O)o1` showed a displacement of 132%. `COc1cccc(/C=c2/sc3nc4ccccc4n3c2=O)c1` showed a displacement of 92.4%. `CCOC(=O)c1cnn(-c2ccccc2)c1NC(=O)c1ccccc1` showed a displacement of 2.4%. With `O=C1CC(N2CCN(c3ccccc3)CC2)C(=O)N1c1ccc(I)cc1` (stereo not drawn) the displacement was -0.8%. `Cn1nnnc1SCC(=O)Nc1ccc2c(c1)oc1ccccc12` was tested, and the displacement was 87%. Compound `Cc1cc(C)cc(N2C(=O)NC(=O)/C(=C\c3cc(Br)ccc3OCC(=O)O)C2=O)c1` has a displacement of -7.4%. `COc1cc(NS(=O)(=O)c2ccc(C)cc2)cc(OC)c1O` showed a displacement of 13.5%. `CCCCOc1ccc(C(=O)N2CCN(c3cccc(C)c3C)CC2)cc1` was tested, and the displacement was -8.2%. `CCOC(=O)C1=C(C)N=c2s/c(=C\c3c[nH]c4ccccc34)c(=O)n2C1c1cccc(OC)c1` (stereo not drawn) was tested, and the displacement was 32.8%. Work on `O=C1NC(=S)N/C1=C\c1ccc(Oc2ccc([N+](=O)[O-])cn2)cc1` yielded a displacement of 101%. Work on `O=C1N=c2ccc(Cl)cc2=C1c1sc(NS(=O)(=O)Cc2ccccc2)nc1O` yielded a displacement of -7.2%. Compound `CN1CCN(C2=C(Cl)C(=O)N(c3ccc(Br)cc3)C2=O)CC1` has a displacement of 15.9%. With `COc1ccc(N(CC(=O)Nc2cccc(Br)c2)S(=O)(=O)c2ccc(C)cc2)c(OC)c1` the displacement was -1.5%. Compound `O=C(Cn1cc(/C=C2/C(=O)NC(=O)N(c3ccccc3F)C2=O)c2ccccc21)Nc1ccccc1` has a displacement of 51.1%. Work on `Cc1ccc(C=C2C(=O)NC(=O)N(c3cccc(Cl)c3)C2=O)s1` yielded a displacement of 87.1%. `CC(=O)OC1(C#CCl)CCCCC1` gave a displacement of -8.7%. In the case of `CC(C)C1=NN2C(=N)/C(=C/c3ccc(-c4cccc([N+](=O)[O-])c4)o3)C(=O)N=C2S1`, the displacement is reported as 173%. Compound `COC(=O)c1cc(C(=O)Nc2cc(C)ccn2)cc([N+](=O)[O-])c1` has a displacement of 3.9%. For `CCN1C(=O)c2cccc3c(NC(=O)c4ccc(S(=O)(=O)N5CCCCCC5)cc4)ccc1c23`, the displacement was 88.2%. For `COc1ccc([N+](=O)[O-])cc1-c1ccc(/C=C2\C(=O)NC(=O)N(c3ccc(Cl)cc3)C2=O)o1`, the displacement was 25.1%. `O/N=C/c1cn(-c2ccccc2)nc1-c1ccccc1` was tested, and the displacement was 10%. In the case of `CCCC(=O)Nc1ccc(-c2nc3cc(C)c(C)cc3o2)c(O)c1`, the displacement is reported as 96.8%. In the case of `CN1CCN(Cc2c(O)ccc3c(=O)c(-c4ccccc4)coc23)CC1`, the displacement is reported as -1.7%. Compound `COC(=O)c1ccccc1P(C)(C)=O` has a displacement of 1%. `Cc1ccc(-c2nc3ccccc3o2)cc1NC(=O)c1cccc(Cl)c1` was tested, and the displacement was 17%. Compound `O=c1oc(-c2ccco2)nc2ccc(Cl)cc12` has a displacement of 13.6%.
